About 83,000 compounds went through this panel and 20% of them were active in at least one assay; those are over-represented in the sample as a whole.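 Activity criterion: percent growth below 10, measured after cells in 96-well plates were exposed to a single compound concentration for 48 hours.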 The source made the active and inactive calls.

This assay deals with NCI-H23 lung. As to the kind of experiment: NCI-60 one-dose screen, 48 h (100 = growth as untreated, 0 = no growth, -100 = all killed). To be noted: 10 µM. As for the experimental part: Growth inhibition of the NCI-H23 human Non-Small Cell Lung tumor cell line is measured as a screen for anti-cancer activity. Cells are grown in 96 well plates and exposed to the test compound for 48 hours. Compounds are tested at a single concentration, which is 10^-5 M for most compounds. The reported endpoint is percent growth (GI% or GIPRCNT), where numbers from 0 - 100% represent growth inhibition, and numbers from -100% - 0 represent cell death. For example, a value of 40 represents 60% growth inhibition. A value of 0 means no net growth occurred over the course of the experiment. A value of -40 indicates 40% of cells at the beginning of the experiment died by the end of the experiment. A value of -100 means all cells are dead at the end of the experiment.
NCI-60 Human Tumor Cell Lines Screen was performed using the standard one-dose NCI protocol, which is described in more detail at https://dtp.cancer.gov/discovery_development/nci-60/default.htm.
Compounds with GIPRCNT values below 10 were considered active. Activity score was based on GIPRCNT using the following formula: […]
Score is 0 for GIPRCNT values of 100 or above, 50 for GIPRCNT values of 0, and 100 for GIPRCNT values of -100.
On to `COc1cc2cc(C(=O)N3C[C@@H](CCl)c4c3cc(OC(=O)N3CCN(C)[C@@H]5CSSC[C@@H]53)c3ccccc43)[nH]c2c(OC)c1OC`, for which the growth was -67.5% (active).

For `CC12OOC(C)(OO1)C2CCC(=O)NCCNc1ccnc2cc(Cl)ccc12` (stereo not given), the growth is 92.6% (inactive).

On to `C[C@H]1[C@H](OC(=O)CCC(=O)Nc2cnccn2)O[C@@H]2OC3(C)CC[C@H]4[C@H](C)CC[C@@H]1[C@@]24OO3`, for which the growth was 25.9% (inactive).

For `CC(C)N=C([Se])NC(=O)c1cccs1`, the growth was -33.4% (active).

On to `COCCOCCOCCOc1ccc(-n2cc(-c3ccc(O[C@H]4O[C@@H]5OC6(C)CC[C@H]7[C@H](C)CC[C@@H]([C@H]4C)[C@@]57OO6)cc3)nn2)cc1`, for which the growth is 27.2% (inactive).

Consider `O=C(/C=C/c1cccc(Br)c1)c1nc2ccccc2n1Cc1ccc(F)cc1`, for which the growth is 34% (inactive).

Take `CC[C@]12C=CCN3CC[C@@]4(c5ccc(OC)cc5N(C)[C@H]4[C@@](O)(C(=O)OC)[C@@H]1OC(=O)CCCC[P+](c1ccc(OC)cc1)(c1ccc(OC)cc1)c1ccc(OC)cc1)[C@@H]32`: the growth is -90.7% (active).

Turning to `CC[C@]12C=CCN3CC[C@@]4(c5ccc(OC)cc5N(C)[C@H]4[C@@](O)(C(=O)OC)[C@@H]1OC(=O)CCCC[P+](c1ccc(C)cc1)(c1ccc(C)cc1)c1ccc(C)cc1)[C@@H]32`, the growth is -92.4% (active).

As for `CC1=C2C(=C[C@@](C)(COP(=O)(Oc3ccccc3)Oc3ccccc3)[C@@H]2O)C(=O)[C@@](C)(O)C12CC2`, the growth is -84.6% (active).

In the case of `C[C@H]1[C@H](OC(=O)CCC(=O)N(CCCc2cn(-c3ccc(CN4CCOCC4)cc3)nn2)CCNc2ccnc3cc(Cl)ccc23)O[C@@H]2OC3(C)CC[C@H]4[C@H](C)CC[C@@H]1[C@@]24OO3`, the growth is 45.3% (inactive).

With `C[C@H]1[C@H](OC(=O)CCC(=O)N(CCCc2cn(-c3ccc([N+](=O)[O-])cc3)nn2)CCNc2ccnc3cc(Cl)ccc23)O[C@@H]2OC3(C)CC[C@H]4[C@H](C)CC[C@@H]1[C@@]24OO3`, the growth was 43.4% (inactive).

With `C#CC[Se]C(=O)c1ccc2n[se]nc2c1`, the growth was 77% (inactive).

On to `O=C(/C=C/c1ccc(Cl)cc1)c1nc2ccccc2n1Cc1ccc(Br)cc1`, for which the growth was 61.9% (inactive).

With `O=C(/C=C/c1ccco1)c1nc2ccccc2n1Cc1ccc(F)cc1`, the growth is 65.2% (inactive).

On to `C[C@H]1[C@@H](CC(=O)N[C@@H](Cc2coc3ccccc23)B(O)O)O[C@@H]2OC3(C)CC[C@H]4[C@H](C)CC[C@@H]1[C@@]24OO3`, for which the growth was -65.9% (active).

Turning to `N#C[Se]CC(=O)Nc1cccc(C(F)(F)F)c1`, the growth was -46.7% (active).

For `CC1=C(C=O)C2=C(C)C3(CC3)[C@@](C)(O)C(=O)C2=C1`, the growth was 10.3% (inactive).

Turning to `O=C(NCCCCC(c1ccc(F)cc1)c1ccc(F)cc1)Nc1ccc([N+](=O)[O-])c(C(F)(F)F)c1`, the growth was -10.2% (active).

For `O=C(/C=C/c1ccccc1)c1nc2ccccc2n1Cc1ccc(Br)cc1`, the growth was -71.5% (active).

For `CC(=C\C(=O)Oc1ccc2c3c1OC1C(O)CCC4(O)C(C2)N(CC2CCC2)CCC314)/C=C1\CCCc2ccccc21` (stereo not given), the growth was 64.3% (inactive).

Turning to `O=C([Se]C1C=CCCC1)c1ccc(C(=O)[Se]C2C=CCCC2)s1` (stereo not given), the growth was -74% (active).

`O=C(/C=C/c1ccc(Cl)cc1Cl)c1nc2ccccc2n1Cc1ccc(F)cc1`: the growth is 47.8% (inactive).

On to `CC1=C(CCC=NNC(N)=O)C2=C(C)C3(CC3)[C@@](C)(O)C(=O)C2=C1`, for which the growth was -78.2% (active).

As to `CC12OOC(C)(OO1)C2CCC(=O)OCCNc1ccnc2cc(Cl)ccc12` (stereo not given), the growth was 4.36% (active).

In the case of `COC(=O)CCn1c(-c2ccc(-n3cc(-c4ccc(O[C@H]5O[C@@H]6OC7(C)CC[C@H]8[C@H](C)CC[C@@H]([C@H]5C)[C@@]68OO7)cc4)nn3)cc2)nc2ccccc21`, the growth is 13.6% (inactive).

Consider `COc1ccc(/C=C/C(=O)c2nc3ccccc3n2Cc2ccc(Br)cc2)cc1`, for which the growth is 61.9% (inactive).

Consider `CC1=C(CCC=O)C2=C(C)C3(CC3)[C@@](C)(O)C(=O)C2=C1`, for which the growth was -86% (active).

Consider `CC12OOC(C)(OO1)C2CCC(=O)NCCCNc1ccnc2cc(Cl)ccc12` (stereo not given), for which the growth is 68.8% (inactive).

On to `COc1cc2cc(C(=O)N3C[C@@H](CCl)c4c3cc(OC(=O)N3CCN(C)[C@@H]5CSSC[C@H]53)c3ccccc43)[nH]c2c(OC)c1OC`, for which the growth is -80.6% (active).

For `CCOC(=O)C1=C(Nc2ccccc2)C(=O)OC12C(=O)Nc1ccccc12` (stereo not given), the growth was 97.3% (inactive).

Consider `COc1cc(OC)c(/C=C/C(=O)c2nc3ccccc3n2Cc2ccc(F)cc2)c(OC)c1`, for which the growth was 89% (inactive).

On to `COc1cc2cc(C(=O)N3C[C@@H](CCl)c4c3cc(OC(=O)N3CCN(C(=O)CCC(=O)N5CCN(C)CC5)[C@@H]5CSSC[C@@H]53)c3ccccc43)[nH]c2c(OC)c1OC`, for which the growth was -93% (active).

Take `O=C(/C=C/c1ccc(F)cc1)c1nc2ccccc2n1Cc1ccc(Br)cc1`: the growth is -75.4% (active).

As to `CC[C@]12C=CCN3CC[C@@]4(c5ccc(OC)cc5N(C)[C@H]4[C@@](O)(C(=O)OC)[C@@H]1OC(=O)CCC[P+](C1CCCCC1)(C1CCCCC1)C1CCCCC1)[C@@H]32`, the growth is -4.73% (active).

Turning to `O=C(/C=C/c1cccc(Br)c1)c1nc2ccccc2n1Cc1ccc(Br)cc1`, the growth is -50.7% (active).

`CCOP(=O)(CC(F)(F)C(F)(F)F)OCC`: the growth is 50.4% (inactive).

`C[C@H]1[C@@H](Oc2ccc(-c3cn(-c4ccnc5cc(Cl)ccc45)nn3)cc2)O[C@@H]2OC3(C)CC[C@H]4[C@H](C)CC[C@@H]1[C@@]24OO3`: the growth was 28.4% (inactive).

Turning to `COC(=O)C[C@](O)(CCC(C)C)C(=O)O[C@H]1C(OC)=C[C@@]23CCCN2CCc2cc4c(cc2[C@@H]13)OCO4`, the growth is -54.3% (active).

For the compound `O=C(/C=C/c1ccc(Cl)cc1Cl)c1nc2ccccc2n1Cc1ccc(Br)cc1`, the growth is 72.3% (inactive).

Turning to `Cc1ccc2[nH]c(=S)n(-c3ccc(F)cc3)c(=O)c2c1`, the growth was 98.7% (inactive).

The values are drawn from PubChem BioAssay (NCI).
